Measurements: PubChem BioAssay
Active and inactive are the calls of the source.

Tests used:
[1] = system: Human papillomavirus type 1a protein E7 (residues 44-93); assay: small molecules binding HPV E7 44-93 – biochemical, small-molecule microarray, residues 44-93, 635 nm fluorescence, primary screen (AID 1108); conditions: fluorescence 635 nm, higher = more signal;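 note: E7 fragment applied at 1 µg/mL in TBST for 1 h at 4 C; score combines spot fluorescence with its signal to noise ratio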
[2] = hepatitis C replication reporter changes, two-sided – Huh7 cells, luciferase reporter, HCV replication inhibitor project, primary screen (AID 1109); conditions: Huh7 HCV replicon luciferase reporter, 48 h; higher = more signal;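 note: huh7 hepatoma cells harbouring a luciferase neomycin HCV replicon reporter; luciferase luminescence as measure of HCV replicon replication; test concentration not given here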
[3] = molecular target: Left-right determination factor 2 (Homo sapiens) (UniProt O00292); assay: small molecules binding LEFTY2 protein – biochemical, small-molecule microarray, 635 nm fluorescence scan, primary screen (AID 1110); conditions: higher = more signal
[4] = molecular target: Calmodulin-1 (Homo sapiens) (UniProt P0DP23); assay: small molecules binding calmodulin-1 with EGTA – biochemical, small-molecule microarray, Cy5-labelled CALM1, profiling panel (AID 1111); conditions: Cy5-CALM1 binding fluorescence, higher = more signal;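 note: labelled calmodulin applied in Tris saline Tween buffer holding calcium plus EGTA and DTT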
[5] = molecular target: Calmodulin-1 (Homo sapiens) (UniProt P0DP23); assay: small molecules binding Ca-loaded calmodulin-1 – biochemical, small-molecule microarray, Cy5-labelled CALM1, plus calcium, artefact control for SMM control-protein annotation, profiling panel (AID 1112); conditions: Cy5-CALM1 binding fluorescence, higher = more signal;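 note: score merges spot fluorescence with signal to noise from triplicate slides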
[6] = probe aWnt5a binding to arrayed compounds – biochemical, biotinylated probe, 635/667 nm fluorescence, primary screen (AID 1113); conditions: small-molecule microarray, higher = more signal;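 note: score merges 667 nm fluorescence intensity with signal-to-noise per printed feature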
[7] = probe aShh binding to arrayed compounds – biochemical, biotinylated probe, 635/667 nm fluorescence, primary screen (AID 1114); conditions: small-molecule microarray, higher = more signal;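 note: probe is biotin-labelled aShh protein from a stem cell growth factor screen; measures binding of labelled protein to compounds printed on the slide; score merges feature fluorescence at 667 nm with signal-to-noise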
[8] = probe aNog binding to arrayed compounds – biochemical, biotinylated probe, 635/667 nm fluorescence, primary screen (AID 1115); conditions: small-molecule microarray, higher = more signal;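 note: probe is biotinylated aNog protein used at 0.15 µg/mL for 1 h at 4 C; z-score combines 667 nm fluorescence of each spot with its signal to noise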
[9] = molecular target: Torsin-1A-interacting protein 1 (Homo sapiens) (UniProt Q5JTV8); assay: compound microarray binding of lysate hLAP1 – cell lysate, small-molecule microarray, COS7 lysate, 635/667 nm fluorescence, primary screen (AID 1116); conditions: 635 nm fluorescence, higher = more signal
[10] = molecular target: Alpha-bungarotoxin (Bungarus multicinctus) (UniProt P60615); assay: compounds binding labelled alpha-BTX control protein – biochemical, small-molecule microarray, Alexa647 label, 635/667 nm fluorescence, artefact control for SMM control protein annotation, profiling panel (AID 1117); conditions: alpha-BTX-A647 binding fluorescence, higher = more signal
Albumin (Bos taurus) = Albumin (Bos taurus) (UniProt P02769); assay: compounds binding labelled BSA control protein – biochemical, small-molecule microarray, Alexa647 label, 635/667 nm fluorescence, artefact control for SMM control protein annotation, profiling panel (AID 1118); conditions: BSA-A647 binding, fluorescence 635 nm, higher = more signal;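 note: score merges 667 nm emission intensity and signal-to-noise per printed compound spot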
[11] = probe aXIP binding to arrayed compounds – biochemical, NeuroSMM set, 635/667 nm fluorescence, primary screen (AID 1119); conditions: small-molecule microarray, higher = more signal, called active from +8 up or from −8 down;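 note: probe is the protein aXip251-270 applied at 1 µg/mL to compound-printed slides; binding of probe to printed compounds measured as 667 nm fluorescence plus signal to noise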
[12] = probe aNOTCH3 binding on compound microarray – biochemical, small-molecule microarray, 635/667 nm fluorescence, primary screen (AID 1120); conditions: higher = more signal;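 note: probe is a biotin-tagged antibody raised against NOTCH3 rather than NOTCH3 protein; score merges spot fluorescence near 667 nm with spot signal to noise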
[13] = probe aNOTCH2 binding on compound microarray – biochemical, small-molecule microarray, 635/667 nm fluorescence, primary screen (AID 1121); conditions: higher = more signal;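 note: score merges feature fluorescence read at 667 nm with its signal to noise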
[14] = molecular target: Carbonic anhydrase 2 (Homo sapiens) (UniProt P00918); assay: compounds binding carbonic anhydrase 2 – biochemical, small-molecule microarray, Alexa647-labelled CAII, profiling panel (AID 1122); conditions: CAII-A647 binding fluorescence, higher = more signal
[15] = COS7 lysate on small-molecule microarray, probe aHis, 635 nm (AID 1123); conditions: COS7 cell lysate, fluorescence, higher = more signal;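 note: z-score combines 667nm fluorescence intensity with signal-to-noise per printed compound spot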
[16] = probe aLAP1 signal on lysate-treated microarray – cell lysate, small-molecule microarray, COS7 lysate, primary screen (AID 1124); conditions: probe aLAP1, fluorescence, higher = more signal;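 note: lysate comes from COS7 cells expressing LAP1 and is applied at 0.3 µg/mL; score merges spot fluorescence near 667 nm with signal-to-noise over triplicate slides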
Sam68 (KHDRBS1) = assay: compounds binding KHDRBS1 protein – biochemical, small-molecule microarray, 635 nm fluorescence, primary screen (AID 1125); conditions: higher = more signal;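 note: score merges 667 nm channel intensity with signal to noise over triplicate slides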
[17] = system: Chordin-like protein 2 (CHRDL2); assay: compounds binding chordin-like 2 – biochemical, small-molecule microarray, 635 nm fluorescence, primary screen (AID 1126); conditions: fluorescence 635 nm, higher = more signal;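 note: printed compound slides probed with Chrdl2 protein at 4 µg/mL for 1 h at 4 C; score merges 667 nm emission intensity with signal to noise over three replicate slides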
[18] = molecular target: Concanavalin-A (Canavalia ensiformis) (UniProt P02866); assay: compounds binding concanavalin A lectin – biochemical, small-molecule microarray, Alexa647 label, 635 nm, artefact control for SMM control protein annotation, primary screen (AID 1127); conditions: ConA-A647 binding fluorescence, higher = more signal;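 note: z combines 667 nm emission intensity with signal-to-noise across three replicate slides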
Chain of Concanavalin-A (Canavalia ensiformis) (P02866 whole entry, looked up): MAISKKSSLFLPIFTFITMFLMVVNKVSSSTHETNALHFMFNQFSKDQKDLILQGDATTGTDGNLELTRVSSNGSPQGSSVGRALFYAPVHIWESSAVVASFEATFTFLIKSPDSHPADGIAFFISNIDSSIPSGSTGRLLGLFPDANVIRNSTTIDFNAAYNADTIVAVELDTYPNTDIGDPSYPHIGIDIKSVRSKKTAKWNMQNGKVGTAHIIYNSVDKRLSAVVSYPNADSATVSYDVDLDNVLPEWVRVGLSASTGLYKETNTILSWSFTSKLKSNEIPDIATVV

Chain of Albumin (Bos taurus) (P02769 whole entry, looked up): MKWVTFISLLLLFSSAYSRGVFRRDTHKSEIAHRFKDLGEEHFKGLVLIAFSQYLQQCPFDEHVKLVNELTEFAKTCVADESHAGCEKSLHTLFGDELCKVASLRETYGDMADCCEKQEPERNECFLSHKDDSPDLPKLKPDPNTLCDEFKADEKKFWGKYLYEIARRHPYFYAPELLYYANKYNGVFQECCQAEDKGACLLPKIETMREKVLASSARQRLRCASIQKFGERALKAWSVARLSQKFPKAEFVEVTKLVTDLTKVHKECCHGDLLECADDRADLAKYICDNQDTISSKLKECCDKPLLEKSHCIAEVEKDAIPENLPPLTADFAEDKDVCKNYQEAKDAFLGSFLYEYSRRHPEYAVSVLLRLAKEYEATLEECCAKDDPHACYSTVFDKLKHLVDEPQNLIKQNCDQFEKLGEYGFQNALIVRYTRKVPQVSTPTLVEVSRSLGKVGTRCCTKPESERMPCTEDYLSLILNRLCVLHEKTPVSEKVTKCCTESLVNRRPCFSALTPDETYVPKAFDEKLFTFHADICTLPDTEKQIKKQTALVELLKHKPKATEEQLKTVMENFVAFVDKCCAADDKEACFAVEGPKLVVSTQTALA
Chain of Alpha-bungarotoxin (Bungarus multicinctus) (P60615 whole entry, looked up): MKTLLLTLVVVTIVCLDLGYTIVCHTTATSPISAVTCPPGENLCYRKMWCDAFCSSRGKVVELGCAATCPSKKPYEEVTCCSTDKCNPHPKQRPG
Chain of Left-right determination factor 2 (Homo sapiens) (O00292 whole entry, looked up): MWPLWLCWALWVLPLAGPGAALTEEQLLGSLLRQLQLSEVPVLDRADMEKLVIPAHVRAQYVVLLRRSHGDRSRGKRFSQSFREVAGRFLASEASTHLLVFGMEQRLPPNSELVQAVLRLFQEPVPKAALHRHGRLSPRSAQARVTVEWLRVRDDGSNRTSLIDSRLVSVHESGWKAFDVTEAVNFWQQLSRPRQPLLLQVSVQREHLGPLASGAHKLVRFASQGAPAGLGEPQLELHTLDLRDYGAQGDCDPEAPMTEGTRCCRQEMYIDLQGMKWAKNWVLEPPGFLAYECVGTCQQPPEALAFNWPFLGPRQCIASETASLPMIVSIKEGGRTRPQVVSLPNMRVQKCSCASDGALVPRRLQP
Chain of Torsin-1A-interacting protein 1 (Homo sapiens) (Q5JTV8 whole entry, looked up): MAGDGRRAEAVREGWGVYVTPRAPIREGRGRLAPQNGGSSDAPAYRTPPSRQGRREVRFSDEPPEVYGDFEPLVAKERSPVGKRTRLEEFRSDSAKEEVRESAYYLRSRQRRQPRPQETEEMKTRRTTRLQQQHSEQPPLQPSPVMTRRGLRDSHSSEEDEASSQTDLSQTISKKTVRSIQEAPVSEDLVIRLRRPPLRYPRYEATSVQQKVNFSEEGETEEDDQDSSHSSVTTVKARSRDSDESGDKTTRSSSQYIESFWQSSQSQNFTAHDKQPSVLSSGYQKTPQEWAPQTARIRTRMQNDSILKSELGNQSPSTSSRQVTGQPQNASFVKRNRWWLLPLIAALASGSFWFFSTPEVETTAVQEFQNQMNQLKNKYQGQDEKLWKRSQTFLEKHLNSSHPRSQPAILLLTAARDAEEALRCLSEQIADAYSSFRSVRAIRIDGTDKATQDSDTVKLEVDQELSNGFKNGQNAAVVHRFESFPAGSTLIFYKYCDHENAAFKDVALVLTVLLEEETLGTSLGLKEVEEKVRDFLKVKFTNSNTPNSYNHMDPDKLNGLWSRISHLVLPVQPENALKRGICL

Row | SMILES | composite z-score [1] | z-score [2] | composite z-score [3] | composite z-score [4] | composite z-score [5] | composite z-score [6] | composite z-score [7] | composite z-score [8] | composite z-score [9] | composite z-score [10] | composite z-score (Albumin (Bos taurus)) | composite Z-score [11] | composite z-score [12] | composite z-score [13] | composite z-score [14] | composite z-score [15] | composite z-score [16] | composite z-score (Sam68 (KHDRBS1)) | composite z-score [17] | composite z-score [18]
1 | CC(C)=C1C(=O)C(c2ccccc2)=C2CN3C(=O)N(CCc4ccccc4)C(=O)[C@]3(Cc3ccc(F)cc3)[C@H]21 | 0.891 | -0.864 | -1.67 | 0.327 | 0.32 | 0.229 | 0.0431 | -0.761 | -0.248 | -0.547 | 0.697 | 1.87 (inactive) | 0.186 | 0.148 | 0.306 | 1.04 | 0.34 | 0.639 | -2.22 | -1.05
2 | CCOC(=O)[C@H](Cc1ccccc1)NC(=O)CCC1CC(OC(=O)NCc2ccc3c(c2)OCO3)CC2(CCCC(COC(=O)NCC3CCCCC3)O2)O1 (stereo not given in full) | 1.31 | -0.443 | 0.617 | 0.433 | -0.135 | -0.0179 | -0.299 | -0.167 | 0.517 | 0.629 | 0.276 | 0.236 (inactive) | 0.0525 | -0.0891 | 0.579 | 0.575 | -0.243 | 1.3 | 0.799 | 1.06
3 | CC(CCN1CCc2nc(-c3ccccc3)c(-c3ccccc3)cc2C1)=NOC[C@@H](C)[C@H](OCc1ccccc1)C(C)C | -1.08 | -1.77 | -0.323 | -0.607 | 0.343 | -0.134 | -0.304 | -0.278 | -0.424 | 1.14 | 0.474 | -0.193 (inactive) | 0.0375 | -0.177 | -0.0642 | 0.271 | -0.2 | -1.19 | -1.11 | -0.198
